# Assay results published in PubChem BioAssay AID1159580 (chemical genetic matrix, 2015).
# Screen size: about 5,500 compounds; about 2,000 (36%) were called active. Inconclusive results (about 18%) are left out. The list shows a part of the results. Values without a mark were called inactive. Rule as the data show it: active = normalized growth mostly below about 0.91 (no sharp cut-off); inconclusive = no clear call, values can overlap the other calls; inactive = mostly above about 0.92.
# Test: chemical genetic growth profiling, strain panel (AID 1159580);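 also: tested at 20 µM; growth read once vehicle control cultures reached saturation at 30 °C; 1 = growth at the plate median or of vehicle wells; lower values mean less growth of the strain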
# Conditions: S. cerevisiae deletion strains, growth OD
# [1] = locus YDL101C, strain DUN1, stronger effect = lower value
# [2] = locus YHR030C, strain SLT2, stronger effect = lower value
compound,measurement,setting,value
O=C(NCCCCO)OCC1c2ccccc2-c2ccccc21,normalized growth,"locus YAL013W, strain DEP1, stronger effect = lower value",1
same,normalized growth,"locus YBR229C, strain ROT2, stronger effect = lower value",0.997
same,normalized growth,[1],1
same,normalized growth,"locus YDR150W, strain NUM1, stronger effect = lower value",0.986
same,normalized growth,"locus YEL061C, strain CIN8, stronger effect = lower value",0.985
same,normalized growth,"locus YGR078C, strain PAC10, stronger effect = lower value",0.991
same,normalized growth,"locus YGR229C, strain SMI1, stronger effect = lower value",0.987
same,normalized growth,[2],0.867
same,normalized growth,"locus YHR087W, strain rtc3, stronger effect = lower value",0.987
same,normalized growth,"locus YJR043C, strain POL32, stronger effect = lower value",0.989
same,normalized growth,"locus YJR075W, strain HOC1, stronger effect = lower value",1.01
same,normalized growth,"locus YLR039C, strain RIC1, stronger effect = lower value",1.02
same,normalized growth,"locus YLR058C, strain SHM2 (second series), stronger effect = lower value",0.98
same,normalized growth,"locus YLR085C, strain ARP6, stronger effect = lower value",0.886
same,normalized growth,"locus YLR262C, strain YPT6, stronger effect = lower value",1.02
same,normalized growth,"locus YML094W, strain GIM5, stronger effect = lower value",0.955
same,normalized growth,"locus YMR219W, strain ESC1, stronger effect = lower value",0.995
same,normalized growth,"locus YMR263W, strain SAP30, stronger effect = lower value",0.959
same,normalized growth,"locus YMR307W, strain GAS1, stronger effect = lower value",0.812
same,normalized growth,"locus YNL153C, strain GIM3, stronger effect = lower value",0.983
same,normalized growth,"locus YNL298W, strain CLA4 (second series), stronger effect = lower value",0.929
same,normalized growth,"locus YNL322C, strain KRE1, stronger effect = lower value",1
same,normalized growth,"locus YNR030W, strain Alg12, stronger effect = lower value",0.963
same,normalized growth,"locus YPL055C, strain LGE1, stronger effect = lower value",0.953
same,normalized growth,"locus YPL241C, strain CIN2, stronger effect = lower value",0.937
same,normalized growth,"locus YPR135W, strain CTF4, stronger effect = lower value",0.959
O=C(Nc1ccccc1C(=O)O)OCC1c2ccccc2-c2ccccc21,normalized growth,"locus YAR019C, strain CDC15, stronger effect = lower value",0.993
same,normalized growth,"locus YBL105C, strain PKC1, stronger effect = lower value",0.989
same,normalized growth,"locus YBR135W, strain CKS1, stronger effect = lower value",0.978
same,normalized growth,"locus YBR136W, strain MEC1, stronger effect = lower value",0.987
same,normalized growth,"locus YBR160W, strain CDC28, stronger effect = lower value",0.981
same,normalized growth,"locus YDL017W, strain CDC7, stronger effect = lower value",0.986
same,normalized growth,"locus YDL028C, strain MPS1, stronger effect = lower value",0.987
same,normalized growth,[1],0.988
same,normalized growth,"locus YDL108W, strain KIN28, stronger effect = lower value",0.984
same,normalized growth,"locus YDL132W, strain cdc53, stronger effect = lower value",0.985
same,normalized growth,"locus YDL214C, strain PRR2, stronger effect = lower value",0.884
same,normalized growth,"locus YDR052C, strain DBF4, stronger effect = lower value",0.983
same,normalized growth,"locus YDR054C, strain cdc34, stronger effect = lower value",0.99
same,normalized growth,"locus YDR226W, strain ADK1, stronger effect = lower value",0.982
same,normalized growth,"locus YDR477W, strain SNF1, stronger effect = lower value",0.859
same,normalized growth,"locus YER123W, strain YCK3, stronger effect = lower value",0.839
same,normalized growth,"locus YER133W, strain GLC7, stronger effect = lower value",0.901
same,normalized growth,"locus YFL009W, strain cdc4, stronger effect = lower value",0.986
same,normalized growth,"locus YFL029C, strain CAK1, stronger effect = lower value",0.992
same,normalized growth,"locus YFR003C, strain YPI1, stronger effect = lower value",0.985
same,normalized growth,"locus YFR019W, strain FAB1, stronger effect = lower value",0.803
same,normalized growth,"locus YFR028C, strain CDC14, stronger effect = lower value",0.979
same,normalized growth,"locus YGR040W, strain KSS1, stronger effect = lower value",0.857
same,normalized growth,"locus YGR052W, strain FMP48, stronger effect = lower value",0.701
same,normalized growth,"locus YGR092W, strain DBF2, stronger effect = lower value",0.683
same,normalized growth,[2],0.366 (active)
same,normalized growth,"locus YHR079C, strain IRE1, stronger effect = lower value",0.793
same,normalized growth,"locus YHR082C, strain KSP1, stronger effect = lower value",0.591 (active)
same,normalized growth,"locus YHR205W, strain SCH9, stronger effect = lower value",0.746
same,normalized growth,"locus YIL147C, strain SLN1, stronger effect = lower value",0.986
same,normalized growth,"locus YJL095W, strain BCK1, stronger effect = lower value",0.665
same,normalized growth,"locus YJL128C, strain PBS2, stronger effect = lower value",0.927
same,normalized growth,"locus YJL157C, strain FAR1, stronger effect = lower value",0.893
same,normalized growth,"locus YJR016C, strain ILV3, stronger effect = lower value",0.99
same,normalized growth,"locus YJR066W, strain TOR1 (second series), stronger effect = lower value",0.826
same,normalized growth,"locus YJR066W, strain TOR1, stronger effect = lower value",0.709
same,normalized growth,"locus YKL048C, strain ELM1, stronger effect = lower value",0.799 (active)
same,normalized growth,"locus YKL067W, strain YNK1, stronger effect = lower value",0.866
same,normalized growth,"locus YKL101W, strain HSL1, stronger effect = lower value",0.72
same,normalized growth,"locus YKL193C, strain SDS22, stronger effect = lower value",0.987
same,normalized growth,"locus YKL203C, strain TOR2, stronger effect = lower value",0.883
same,normalized growth,"locus YLR113W, strain HOG1, stronger effect = lower value",0.8 (active)
same,normalized growth,"locus YLR133W, strain CKI1, stronger effect = lower value",0.78
same,normalized growth,"locus YLR403W, strain SFP1, stronger effect = lower value",0.795
same,normalized growth,"locus YML070W, strain DAK1, stronger effect = lower value",0.842
same,normalized growth,"locus YMR001C, strain CDC5, stronger effect = lower value",0.986
same,normalized growth,"locus YMR205C, strain PFK2 (second series), stronger effect = lower value",0.853
same,normalized growth,"locus YMR277W, strain FCP1, stronger effect = lower value",0.989
same,normalized growth,"locus YNL006W, strain LST8, stronger effect = lower value",0.978
same,normalized growth,"locus YNL020C, strain ARK1, stronger effect = lower value",0.728
same,normalized growth,"locus YNL161W, strain CBK1, stronger effect = lower value",0.983
same,normalized growth,"locus YNL183C, strain NPR1, stronger effect = lower value",0.742
same,normalized growth,"locus YNL207W, strain RIO2, stronger effect = lower value",0.992
same,normalized growth,"locus YNL222W, strain SSU72, stronger effect = lower value",0.985
same,normalized growth,"locus YNL307C, strain MCK1 (second series), stronger effect = lower value",0.703
same,normalized growth,"locus YOL078W, strain AVO1, stronger effect = lower value",0.977
same,normalized growth,"locus YOL136C, strain PFK27, stronger effect = lower value",0.805
same,normalized growth,"locus YOR061W, strain CKA2, stronger effect = lower value",0.553 (active)
same,normalized growth,"locus YOR119C, strain RIO1, stronger effect = lower value",0.927
same,normalized growth,"locus YOR231W, strain MKK1, stronger effect = lower value",0.818
same,normalized growth,"locus YOR329C, strain SCD5, stronger effect = lower value",0.993
same,normalized growth,"locus YPL031C, strain PHO85, stronger effect = lower value",0.827
same,normalized growth,"locus YPL153C, strain RAD53, stronger effect = lower value",0.855
same,normalized growth,"locus YPL204W, strain HRR25, stronger effect = lower value",0.797
same,normalized growth,"locus YPL209C, strain IPL1, stronger effect = lower value",0.984
same,normalized growth,"locus YPL256C, strain CLN2, stronger effect = lower value",0.808 (active)
same,normalized growth,"locus YPR025C, strain CCL1, stronger effect = lower value",0.991
same,normalized growth,"locus YPR106W, strain ISR1, stronger effect = lower value",0.977
same,normalized growth,"locus YPR111W, strain DBF20, stronger effect = lower value",0.96
same,normalized growth,"strain NNK1, stronger effect = lower value",0.987
same,normalized growth,"strain TSCII, stronger effect = lower value",0.99
